Measured values from PubChem BioAssay.
Results with a measured potency or affinity are listed apart. Records with an inconclusive call do not appear. Calls of active or inactive are those of the source. Unless noted, the rule behind the calls is not given here.

Experiments:
[1] = inhibitors of PAX8-driven TPO luciferase reporter, dose response, RMG-I cells, cherry-pick (AID 687027;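 active = every replicate test run called active, with the signal dropping as expected and potency within twice the top valid dose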); conditions: RMG-I TPO-Luc reporter, SteadyGlo luminescence, 24 h; series mostly up to 35 µM
[2] = cytotoxicity in PAX8-dependent RMG-1 cells, dose response, cell-based, cherry-pick (AID 687029;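 active = signal drop whose fitted half-maximal concentration is at most twice the top valid dose, in every test run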;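 note: cells exposed to compound for 96 hours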); conditions: RMG-1 viability, CellTiterGlo ATP luminescence, 96 h; series mostly up to 35 µM
[3] = cytotoxicity in IOSE-T80 ovarian epithelial cells, dose response, selectivity assay for PAX8 inhibitor project, cell-based, cherry-pick (AID 687032;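 active = fitted half-maximal concentration for viability loss no higher than twice the top valid dose, in every repeat run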;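 note: cells exposed to compound for 96 h before reading; 0% = neutral control wells and -100% = 2 µM mitoxantrone kill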); conditions: CellTiterGlo ATP luminescence, 96 h; series mostly up to 35 µM
[4] = inhibitors of CMV-promoter luciferase reporter, dose response, counter-screen for Pax8 inhibitor project, cell-based, HEK293, luminescence, dry powder (AID 743020;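 active = signal-lowering compounds whose fitted half-maximal concentration is at or below twice the top tested dose in every run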;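 note: HEK293 cells stably expressing the CMV luciferase reporter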); conditions: SteadyGlo luminescence, 24 h; series mostly up to 35 µM
[5] = non-specific cell cytotoxicity, dose response, cytotoxicity control for PAX8 inhibitor project, plate reader, dry powder samples (AID 743021); conditions: cell line, non-specific cytotoxicity counter-screen; series mostly up to 35 µM
[6] = IOSE-T80 ovarian epithelial cell cytotoxicity, dose response, cytotoxicity control for PAX8 inhibitor project, plate reader, dry powder samples (AID 743045); conditions: IOSE-T80 ovarian epithelial cells; series mostly up to 35 µM;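 note: 0% = neutral control median and -100% = positive control median; more negative values mean more cell killing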
[7] = A2780 ovarian cancer cell cytotoxicity, dose response, cytotoxicity control, plate reader, dry powder samples (AID 743046); conditions: series mostly up to 35 µM;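 note: 0% = neutral control wells and -100% = cytotoxic reference compound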
[8] = IGROV1 ovarian cancer cell cytotoxicity, dose response, PAX8 inhibitor project, plate reader, dry powder samples (AID 743043); conditions: series mostly up to 35 µM;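 note: more negative means fewer viable cells or more cytotoxicity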
[9] = NIH:OVCAR-3 ovarian cancer cell cytotoxicity, dose response, PAX8 inhibitor project, plate reader, dry powder samples (AID 743044); conditions: NIH:OVCAR-3 ovarian cancer cell viability; max activity: at 35 µM, hits give low values unless noted; series mostly up to 50 µM
[10] = cytotoxicity in OVCAR8 ovarian cancer cells, dose response, PAX8 project, cell-based, plate reader, dry powder samples (AID 743197); conditions: series mostly up to 35 µM

Fc1cccc(CN2C[C@@H]3N[C@H](C2)C3c2ccc(-c3ccccc3)cc2)c1 (stereo partly specified)
inactive: outcome [1] | outcome [2] | outcome [3] | outcome [4] | outcome [5] | outcome [6]

C[C@H]1CCCCO[C@H](CN(C)Cc2ccccc2)[C@@H](C)CN([C@@H](C)CO)C(=O)c2cc(NC(=O)Nc3ccc(C(F)(F)F)cc3)ccc2O1
inactive: outcome [1] | outcome [2] | outcome [3] | outcome [4] | outcome [5] | outcome [6] | outcome [7]

O=C(Cc1ccccn1)N[C@H]1CC[C@H](CCn2cc(-c3ccccc3)nn2)O[C@@H]1CO
inactive: outcome [1] | outcome [2] | outcome [3] | outcome [4] | outcome [5] | outcome [8] | max activity [9] -16.8% [at 16 µM, hits give low values] | outcome [6] | outcome [7] | outcome [10]

COc1ccc(-c2cn(CC[C@H]3CC[C@H](NC(=O)Cc4ccccn4)[C@@H](CO)O3)nn2)cc1
inactive: outcome [1] | outcome [2] | outcome [3] | outcome [4] | outcome [5] | outcome [8] | max activity [9] -17.4% | outcome [6] | outcome [7] | outcome [10]

C[C@H]1CN([C@@H](C)CO)C(=O)c2cccc(NC(=O)Nc3cccc4ccccc34)c2O[C@H]1CN(C)CC1CC1
inactive: outcome [1] | outcome [2] | outcome [3] | outcome [4] | outcome [5] | outcome [8] | max activity [9] -29.9% | outcome [6] | outcome [7] | outcome [10]

COc1ccc(-c2cn(CC[C@@H]3CC[C@H](NC(=O)Cc4ccccn4)[C@H](CO)O3)nn2)cc1
inactive: outcome [1] | outcome [2] | outcome [3] | outcome [4] | outcome [5] | outcome [8] | max activity [9] 27.6% [at 1 µM, hits give low values] | outcome [6] | outcome [10]

O=C(C[C@@H]1C[C@@H]2c3cc(NC(=O)Nc4ccccc4F)ccc3O[C@@H]2[C@H](CO)O1)NCc1ccc(Oc2ccccc2)cc1
inactive: outcome [1] | outcome [2] | outcome [3] | outcome [4] | outcome [5] | outcome [8] | max activity [9] 14% [at 0.5 µM, hits give low values] | outcome [6] | outcome [7] | outcome [10]

COc1ccc(-c2ccc3c(c2)[C@H]2[C@H](CCN2C(=O)Cc2cccnc2)[C@H](CO)N3C)cc1
inactive: outcome [1] | outcome [2] | outcome [3] | outcome [4] | outcome [5] | outcome [8] | max activity [9] 35.5% [at 0.26 µM, hits give low values] | outcome [6] | outcome [7]

COc1ccc(-c2cn(CC[C@H]3CC[C@@H](NC(=O)Cc4ccccn4)[C@@H](CO)O3)nn2)cc1
inactive: outcome [1] | outcome [2] | outcome [3] | outcome [4] | outcome [5] | outcome [8] | max activity [9] -22.3% [at 4.2 µM, hits give low values] | outcome [6]

CO[C@@H]1CN(C)C(=O)c2cc(NC(=O)c3ccccc3F)ccc2OC[C@@H](C)N(CC2CC2)C[C@@H]1C
inactive: outcome [1] | outcome [2] | outcome [3] | outcome [4] | outcome [5] | outcome [8] | max activity [9] 9.58% [at 0.5 µM, hits give low values] | outcome [6] | outcome [7] | outcome [10]

C[C@H](O)C#Cc1ccc2c(c1)O[C@@H](CN(C)Cc1ccc(-c3ccccc3)cc1)[C@H](C)CN([C@@H](C)CO)S2(=O)=O
inactive: outcome [1] | outcome [2] | outcome [3] | outcome [4] | outcome [5] | outcome [8] | max activity [9] -13.7% | outcome [6] | outcome [10]

C[C@@H]1CN([C@@H](C)CO)C(=O)c2cc(NS(=O)(=O)c3ccc(Cl)cc3)ccc2O[C@@H](C)CCCCO[C@H]1CN(C)C
inactive: outcome [1] | outcome [2] | outcome [3] | outcome [4] | outcome [5] | outcome [8] | max activity [9] -14.3% | outcome [6] | outcome [7] | outcome [10]

O=C(C[C@@H]1C=C[C@H](NC(=O)Nc2ccc(C(F)(F)F)cc2)[C@H](CO)O1)NCCN1CCCC1
inactive: outcome [1] | outcome [2] | outcome [3] | outcome [4] | outcome [5] | outcome [8] | max activity [9] 7.59% [at 2.1 µM, hits give low values] | outcome [6] | outcome [7] | outcome [10]

COc1cccc(-c2ccc(C3[C@@H]4CN(Cc5cccc(F)c5)C[C@H]3N4)cc2)c1 (stereo partly specified)
inactive: outcome [1] | outcome [2] | outcome [3] | outcome [4] | outcome [5] | outcome [7] | outcome [10]

C[C@@H]1CN([C@H](C)CO)C(=O)c2cccc(NC(=O)Nc3ccc(C(F)(F)F)cc3)c2O[C@H]1CN(C)CC1CC1
inactive: outcome [1] | outcome [2] | outcome [3] | outcome [4] | outcome [5] | outcome [8] | max activity [9] -14% [at 0.26 µM, hits give low values] | outcome [6] | outcome [7] | outcome [10]

COc1ccc(-c2cn(CC[C@H]3CC[C@@H](NC(=O)Cc4ccccn4)[C@H](CO)O3)nn2)cc1
inactive: outcome [1] | outcome [2] | outcome [3] | outcome [4] | outcome [5] | outcome [8] | max activity [9] 35.1% [at 2.1 µM, hits give low values] | outcome [6] | outcome [10]

C[C@@H]1CN([C@H](C)CO)C(=O)c2cc(NC(=O)Cc3ccccc3)ccc2O[C@@H](C)CCCCO[C@H]1CN(C)Cc1ccc(Cl)c(Cl)c1
inactive: outcome [1] | outcome [2] | outcome [3] | outcome [4] | outcome [5] | outcome [8] | outcome [6] | outcome [7]

O=C(Nc1ccc(C(F)(F)F)cc1)Nc1ccc2c(c1)[C@@H]1C[C@@H](CC(=O)N3CCc4ccccc4C3)O[C@H](CO)[C@@H]1O2
inactive: outcome [1] | outcome [2] | outcome [3] | outcome [4] | outcome [5] | outcome [8] | max activity [9] 19.1% [at 2.1 µM, hits give low values] | outcome [6] | outcome [7] | outcome [10]

C[C@@H]1CCCCO[C@H](CN(C)C)[C@H](C)CN([C@@H](C)CO)C(=O)c2cc(NS(=O)(=O)c3ccc(Cl)cc3)ccc2O1
inactive: outcome [1] | outcome [2] | outcome [3] | outcome [4] | outcome [8] | max activity [9] 34.9% [at 0.26 µM, hits give low values] | outcome [6] | outcome [7] | outcome [10]

CCCCNC(=O)/C(=C/c1ccccc1)NC(C)=O
inactive: outcome [1] | outcome [2] | outcome [3] | outcome [4] | outcome [5]

Fc1ccc(CSc2ccc(-c3ccco3)nn2)cc1
inactive: outcome [1] | outcome [2] | outcome [3] | outcome [5]

CN(C(=O)COC(=O)C1CCN(S(=O)(=O)c2c(Cl)cccc2Cl)CC1)C1CCS(=O)(=O)C1 (stereo unspecified)
inactive: outcome [1] | outcome [2] | outcome [4] | outcome [5]

COc1ccc(O)c(C(c2c(C)[nH][nH]c2=O)c2c(C)[nH][nH]c2=O)c1
inactive: outcome [1] | outcome [2] | outcome [3] | outcome [5]

COc1ccc(OCCNC(=O)/C=C/c2ccc([N+](=O)[O-])cc2)cc1
inactive: outcome [1] | outcome [2] | outcome [4] | outcome [5]

O=C(Cc1nnc(NC(=O)c2ccccc2)s1)N/N=C/c1ccco1
inactive: outcome [1] | outcome [2] | outcome [4] | outcome [5]

COc1ccc(C2CC(c3ccc(Br)cc3)=NN2C(=S)Nc2ccccc2)cc1 (stereo unspecified)
inactive: outcome [1] | outcome [2] | outcome [3] | outcome [5]

CCOC(=O)C1(Cc2ccc(OC)cc2)CCN(C(=O)CN2CCCCC2=O)CC1
inactive: outcome [1] | outcome [2] | outcome [3] | outcome [5]

CCCCCCCCNC(=O)c1cnccn1
inactive: outcome [1] | outcome [2] | outcome [4] | outcome [5]

COc1ccc2oc(C)c(C(=O)c3ccc([N+](=O)[O-])cc3)c2c1
inactive: outcome [1] | outcome [2] | outcome [3] | outcome [5]

O=C1c2cccc3c(O)ccc(c23)C(=O)N1c1ccc(Cl)cc1
inactive: outcome [1] | outcome [2] | outcome [3] | outcome [5]

O=C(Cc1cccs1)N/N=C/C=C/c1ccccc1
inactive: outcome [1] | outcome [2] | outcome [4] | outcome [5]

COc1ccc(-c2cn(CC[C@@H]3CC[C@H](NC(=O)Cc4ccccn4)[C@@H](CO)O3)nn2)cc1
inactive: outcome [1] | outcome [2] | outcome [3] | outcome [5] | outcome [8] | max activity [9] -8.11% [at 8 µM, hits give low values] | outcome [6] | outcome [7] | outcome [10]

O=C(NC1CCCCCC1)C1c2ccccc2C(=O)N1Cc1cccs1 (stereo unspecified)
inactive: outcome [1] | outcome [2] | outcome [4] | outcome [5]

O=[N+]([O-])c1cccc(-c2nnc(-c3ccc4c(c3)OCO4)o2)c1
inactive: outcome [1] | outcome [2] | outcome [4] | outcome [5]

COc1ccc(-n2nc([N+](=O)[O-])c(=NCc3cccnc3)n2O)cc1
inactive: outcome [1] | outcome [2] | outcome [4] | outcome [5]

CN1CCN(C(=S)Nc2ccc(Cl)c(Cl)c2)CC1
inactive: outcome [1] | outcome [2] | outcome [4] | outcome [5]

O=C(O)CC(NC(=O)C1c2ccccc2Oc2ccccc21)c1ccc(OC2CCCC2)cc1 (stereo unspecified)
inactive: outcome [1] | outcome [2] | outcome [4] | outcome [5]

O=C(/C=C/c1ccco1)Nc1nc(-c2ccccc2)cs1
inactive: activity change, negative = inhibition [1] 99.9% [at 8 µM] | outcome [2] | outcome [3] | outcome [5]

COc1ccc(C)cc1NC(=O)C1CCCN(S(=O)(=O)c2cccc3nonc23)C1 (stereo unspecified)
inactive: outcome [1] | outcome [2] | outcome [4] | outcome [5]

Cc1cc(OCCCn2cnc3ccccc3c2=O)ccc1[N+](=O)[O-]
inactive: outcome [1] | outcome [2] | outcome [4] | outcome [5]

O=C(/C=C/c1c(Cl)nc2ccccn12)Nc1ccc(F)cc1
inactive: outcome [1] | outcome [2] | outcome [3] | outcome [5]

CC(=O)Nc1ccc(C(=O)CSc2cc(C)c3cccc(C)c3n2)cc1
inactive: outcome [1] | outcome [2] | outcome [3] | outcome [5]

O=C(CSc1nc2ccccc2s1)NCCOc1ccccc1
inactive: outcome [1] | outcome [2] | outcome [3] | outcome [5]

CCN(C(=O)COC(=O)c1ccc(S(=O)(=O)N2CCCc3ccccc32)cc1)C1CCS(=O)(=O)C1 (stereo unspecified)
inactive: outcome [1] | outcome [2] | outcome [3] | outcome [5]

O=C(NCC1CCCO1)C(=O)NCC(c1ccco1)N1CCN(c2ccccc2)CC1 (stereo unspecified)
inactive: outcome [1] | outcome [2] | outcome [4] | outcome [5]
